Reference: PubChem BioAssay AID588453 (National Center for Advancing Translational Sciences (NCATS), 2011)
Among all 390,000 compounds or so, about 4,000 (1%) were called active. Not shown: some 4% with an inconclusive outcome. Calls follow the shape of the dose curve; as a rule, active = well fitted inhibition curve with a large enough effect; inconclusive = small, poorly fitted or top-dose-only effect; inactive = no such curve, though single readings can be large or run the other way. What follows is part of a selection rich in actives, with near analogues and random picks from the rest.

molecular target: Thioredoxin reductase 1, cytoplasmic (Rattus norvegicus) (UniProt O89049); assay: qHTS Assay for Inhibitors of Mammalian Selenoprotein Thioredoxin Reductase 1 (TrxR1): qHTS; conditions: recombinant rTrxR1, NADPH fluorescence consumption, selenite substrate; series mostly up to 114 µM; activity change, negative = inhibition: at the top concentration; also: nearly all actives have a fitted effect of over 65% in size
Sequence (O89049 whole entry, looked up): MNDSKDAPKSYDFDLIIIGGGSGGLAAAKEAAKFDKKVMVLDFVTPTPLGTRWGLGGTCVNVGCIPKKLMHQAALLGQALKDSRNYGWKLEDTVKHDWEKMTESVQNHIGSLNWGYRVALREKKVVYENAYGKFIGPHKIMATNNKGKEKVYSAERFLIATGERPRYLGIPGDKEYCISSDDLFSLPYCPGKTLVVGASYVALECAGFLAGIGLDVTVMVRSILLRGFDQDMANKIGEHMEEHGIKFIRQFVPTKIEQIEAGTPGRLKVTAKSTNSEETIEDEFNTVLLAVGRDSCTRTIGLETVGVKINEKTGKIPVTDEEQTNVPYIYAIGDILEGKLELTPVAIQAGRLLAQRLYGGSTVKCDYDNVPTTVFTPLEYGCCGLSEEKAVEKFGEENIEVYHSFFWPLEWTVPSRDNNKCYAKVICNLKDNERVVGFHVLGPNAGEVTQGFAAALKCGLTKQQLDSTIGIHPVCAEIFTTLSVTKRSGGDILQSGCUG
Source text: The selenoprotein thioredoxin reductase (TrxR; EC 1.8.1.9) is a FAD containing homodimeric pyridine nucleotide-disulfide oxidoreductase with many cellular roles. Together with NADPH and its prime substrate thioredoxin (Trx), the enzyme forms the core of the Trx system. The mammalian Trx system exerts a wide spectrum of functions including redox regulation, antioxidant defense, regulation of transcription factors as well as support of cell growth and replication. Many of these functions involve the reduction of Trx, which may subsequently reduce a number of different substrates including ribonucleotide reductase, peroxiredoxins or NFkB. Mammalian TrxR itself also has a broad substrate specificity, reducing both protein and non-protein substrates, including low molecular weight compounds such as dehydroascorbate, lipoic acid, ubiquinone, and juglone. In addition, several drugs in clinical use for anticancer treatment are indeed known to target TrxR1.
This BioAssay is a validation of an NADPH fluorescence-based, dual-purpose qHTS rTrxR1 assay designed to find potential inhibitors and substrates of rTrxR1. For this particular BioAssay, actives are potential inhibitors. See related BioAssay for substrate data deposition.
NIH Molecular Libraries Probe Production Network [MLPCN]
NIH Chemical Genomics Center [NCGC]
Assay Provider: Elias Arner, Karolinska Institute
Assay protocol: 2 uL of reagents (buffer in column 4 as negative control and 90 nM rTrxR1 in columns 1-3 and 5-48) were dispensed into Greiner black solid-bottom 1,536-well assay plates, followed by 1 uL of NADPH (400 uM final concentration) to each well. The plates were centrifuged at 1000 rpm for 15 seconds and subsequently incubated for 5 min at room temperature (~22 deg C) to allow for rTrxR1 reduction. Compounds (23 nL) were then transferred via Kalypsys pin tool equipped with 1536-pin array (10 nL slotted pins, V&P Scientific, San Diego, CA). In addition, a duplicate 2-fold serial dilution of the control compounds auranofin, a known gold-based TrxR1 inhibitor, and juglone (5-hydroxy-1,4-naphthoquinone), a natural TrxR1 substrate, were pin-transferred to columns 2 and 3, respectively. After incubation for 15 min at room temperature (~22 deg C), 1 uL of selenite (400 uM final concentration) were dispensed to each well. The plate was immediately transferred to a ViewLux high-throughput CCD imager (PerkinElmer), wherein kinetic measurements of NADPH fluorescence (Ex 340 nm, Em 450 nm) were acquired (8 minute kinetic read, see Table 1). Read 1 was utilized to assess the capacity of a compound to serve as an rTrxR1 substrate, i.e. a decrease in NADPH fluorescence compared to the no-compound background is an indication of a substrate behavior for that particular compound. For inhibitory activity of a compound, delta values, computed as the difference in fluorescence intensity between the first and last reads of an 8-minute time kinetic window, were used. All reagents were diluted in an assay buffer consisting of 50 mM Tris-HCl, pH 7.5, 2 mM EDTA, and 0.01% Tween-20.
Throughout the screen, reagent bottle and all liquid lines were made light-tight to minimize reagent degradation. All screening operations were performed on a fully integrated robotic system (Kalypsys, San Diego, CA) containing one RX-130 and two RX-90 anthropomorphic robotic arms (Staubli, Duncan, SC). Library plates were screened starting from the lowest and proceeding to the highest concentration, and a 'double-pinning' step of the highest concentration was required to access higher concentrations of compounds. Vehicle-only plates, with DMSO being pin-transferred to the columns 5-48, were inserted uniformly at the beginning and the end of each library in order to monitor and record any shifts in the background, which can be affected by reagent dispensers or loss in enzyme activity over time. […]
% is scaled to controls: 0 for no effect and ±100 for the full control effect; potency is read from the fitted curve at half-maximal effect.

SMILES | Potency | activity change, negative = inhibition
COc1cc(OC)cc(C(=O)OCC(=O)Nc2sccc2C(N)=O)c1 |  | 15.1% (inactive)
Cc1cc(Nc2cc(N3CCN(C)CC3)nc(Sc3ccc(NC(=O)C4CC4)cc3)n2)n[nH]1 |  | -3.3% [at 57.1 µM] (inactive)
COc1cccc(C2C(C(=O)Nc3ccc(C)cc3C)=C(C)Nc3c(C(=O)Nc4ccccc4)cnn32)c1 (stereo not drawn) |  | 2.63% (inactive)
O=S(=O)(c1ccc(Cl)cc1)c1nnn2c1nc(NC1CCCC1)c1sccc12 | inactive | 
COC(=O)c1ccccc1NC(=O)Cc1ccccc1OC |  | -5.24% (inactive)
Cc1ccc(-c2c3c(=O)n(C)c(=O)n(C)c3cn2-n2cnnc2)cc1 | 50.1 µM (active) | 
COC(=O)C1=C(C(=O)OC)[C@@H]2N(Cc3ccccc3)c3ccccc3[C@@]23C[C@@H](C(=O)OC)N(S(=O)(=O)c2ccc(C(F)(F)F)cc2)C3=N1 |  | -11.6% (inactive)
CCOc1n[nH]c(-c2ccccc2)n1 |  | -18.3% (inactive)
O=C(COc1ccccc1C(=O)Nc1ccccc1)Nc1cccc(F)c1 |  | 21.1% (inactive)
COCc1ccc(C(=O)N2CCc3c([nH]c4ccccc34)C2c2ccccn2)s1 (stereo not drawn) |  | 29.7% [at 57.1 µM] (inactive)
O=C1c2ccccc2C(=O)N1CCC(O)C[N+](=O)[O-] (stereo not drawn) | 70.8 µM (active) | 
CC(C)(C)OC(=O)N1CCC(c2c(C(=O)NCCc3ccsc3)cnn2-c2ccc(F)cc2F)CC1 |  | 19% (inactive)
O=C(c1noc2c1CCCC2)N1CCc2ccccc2C1 |  | 6.82% (inactive)
Nc1ccc(/C=C/c2ccnc3ccccc23)c([N+](=O)[O-])c1 |  | 2.67% (inactive)
COc1ccc(S(=O)(=O)NCC(c2ccc(N(C)C)cc2)N2CCCC2)cc1 (stereo not drawn) |  | 11.6% [at 57.1 µM] (inactive)
CCOc1cccc(CC(=O)N2CCc3c([nH]c4ccccc34)C2c2ccc(F)cc2)c1OCC (stereo not drawn) |  | 38.1% [at 57.1 µM] (inactive)
CCCOc1ccc(N2C(=O)CC(N(CCc3ccc(S(N)(=O)=O)cc3)C(C)=O)C2=O)cc1 (stereo not drawn) |  | 10.5% (inactive)
CCN1CCC2(CC1)N=C(c1ccc(F)cc1)C(=S)N2C(=O)c1ccc(C)cc1 | 15.8 µM (active) | 
COc1ccc(-c2nc(CN3CCN(c4ncccn4)CC3)c(C)o2)cc1C |  | 24.7% [at 57.1 µM] (inactive)
O=C(CSc1ccc(-c2ccco2)nn1)NCc1ccc2c(c1)OCO2 |  | -71.2% (inactive)
O=C(Nc1ccccc1C(F)(F)F)c1nc(S(=O)(=O)Cc2ccccc2F)ncc1Cl | 2.82 µM (active) | 
CCOc1ccc(CNC(=O)c2cc(-c3ccc(Cl)s3)nc3ccccc23)cc1 |  | 35.6% (inactive)
CC(C)(C)c1ccc(C(=O)C[N+]2(C)CCCc3ccccc32)cc1 (stereo not drawn) |  | 7.97% (inactive)
COc1ccc(N=C2C=CC(=O)O2)cc1 | 10 µM (active) | 

SMILES | Potency | activity change, negative = inhibition
O=C(CSc1nnc(-c2cccnc2)n1CCc1ccccc1)NCc1ccccc1 |  | 7.54% (inactive)
CCOc1ccc(CNC(=O)c2ccc3nc(CC)c(CC)nc3c2)cc1OC |  | 15.6% [at 57.1 µM] (inactive)
Cc1ccc(C2=C/C(=C\c3cccnc3)C(=O)O2)cc1 |  | 31.3% (inactive)
COc1ccc2cc(-c3[nH]ncc3CNCCn3nc(C)cc3C)ccc2c1 |  | 28.7% (inactive)
OCCNc1ncnc2oc(-c3ccco3)c(-c3ccco3)c12 | 50.1 µM (active) | 
CNC(=O)c1ccc(-c2nc(CN3CCc4ccccc43)c(C)o2)cc1 |  | 13.2% [at 57.1 µM] (inactive)
Cn1c(=O)c(C(=O)O)nn(-c2ccccc2)c1=O |  | 2.12% (inactive)
COc1ccc(NC(=O)CSc2nc3ccccc3[nH]2)cc1 |  | 27.2% (inactive)
Cc1cccc(C(=O)N2CCc3cc(CNC(=O)Cc4ccc(F)cc4)ccc32)c1 |  | 5.2% [at 57.1 µM] (inactive)
CC1CCN(C(=O)Cn2c(=O)n(-c3ccc(Cl)cc3)c(=O)c3c4c(sc32)CCC4)CC1 |  | 21% (inactive)
Fc1ccc(-c2ccc(-c3nn4c(-c5ccco5)nnc4s3)o2)cc1 | 35.5 µM (active) | 
C#CC(C)(CC)NC(=O)Cn1nnc(-c2ccc(OCc3c(F)cccc3Cl)cc2)n1 (stereo not drawn) |  | 28.4% (inactive)
COc1ccc(CC(=O)NCc2nnc(SCC(=O)Nc3nccs3)n2C)cc1 |  | 9.52% (inactive)
Cc1ccc(NC(=O)C(=O)NCC(c2cccnc2)N2CCOCC2)cc1 (stereo not drawn) |  | 7.14% (inactive)
COc1ccc(CNC(=O)CC2Oc3ccc(C)cc3NC2=O)cc1 (stereo not drawn) |  | 5.11% (inactive)
COc1ccc(C2C(=O)N(C3CCCCCC3)CC(=O)N2CCc2ccc(Cl)cc2)cc1OC (stereo not drawn) |  | 23.7% [at 57.1 µM] (inactive)
O=C(NCCCN1CCN(c2cccc(Cl)c2)CC1)c1nnc(Cc2ccc(F)cc2Cl)o1 |  | -1.33% (inactive)
COc1ccc(Cn2cc(C(=O)c3ccc(C)cc3)c(=O)c3cc(OC)c(OC)cc32)cc1 |  | 21.9% (inactive)
C=C1C=C(C(F)F)n2ncc(C(=O)NCCc3ccccc3OC)c2N1 |  | 1.89% (inactive)
CC1=C/C(=N\OS(=O)(=O)c2ccccc2)C=CC1=O | 1.78 µM (active) | 
CC1=Nc2cc(C(=O)NCc3ccc(C)cc3)ccc2Sc2ccc(Cl)cc21 |  | 24.3% [at 57.1 µM] (inactive)
CCn1c(SCC(=O)NCc2ccco2)nnc1-c1ccc(N)cc1 |  | 9.16% [at 57.1 µM] (inactive)
Cc1ccc(CNS(=O)(=O)c2ccc(-c3cc(C(F)(F)F)on3)s2)cc1 |  | 14.4% [at 57.1 µM] (inactive)
O=C1/C(=C\c2ccc(O)cc2)CCC1CNc1ccc(Cl)cc1 (stereo not drawn) | 22.4 µM (active) | 
